In the supplement of paper PMC11732987, “Enantioselective OTUD7B fragment discovery through chemoproteomics screening and high-throughput optimisation” (Communications Chemistry, 2025):
Unmarked numbers belong to inactive results.

What was measured:
Assay in all cases: log2 ratio of Biotin-Ahx-Ub-VS probe labelling (fragment/DMSO); higher = less target engagement (more negative = stronger competition), active = hit call of the paper (q ≤ 0.05, log2 ratio ≤ -1)
Settings in all cases: compound concentration: 200 uM; treatment time: 3 h
USP19 = molecular target: T1, USP19 (UniProt O94966)
T1 sequence (whole entry): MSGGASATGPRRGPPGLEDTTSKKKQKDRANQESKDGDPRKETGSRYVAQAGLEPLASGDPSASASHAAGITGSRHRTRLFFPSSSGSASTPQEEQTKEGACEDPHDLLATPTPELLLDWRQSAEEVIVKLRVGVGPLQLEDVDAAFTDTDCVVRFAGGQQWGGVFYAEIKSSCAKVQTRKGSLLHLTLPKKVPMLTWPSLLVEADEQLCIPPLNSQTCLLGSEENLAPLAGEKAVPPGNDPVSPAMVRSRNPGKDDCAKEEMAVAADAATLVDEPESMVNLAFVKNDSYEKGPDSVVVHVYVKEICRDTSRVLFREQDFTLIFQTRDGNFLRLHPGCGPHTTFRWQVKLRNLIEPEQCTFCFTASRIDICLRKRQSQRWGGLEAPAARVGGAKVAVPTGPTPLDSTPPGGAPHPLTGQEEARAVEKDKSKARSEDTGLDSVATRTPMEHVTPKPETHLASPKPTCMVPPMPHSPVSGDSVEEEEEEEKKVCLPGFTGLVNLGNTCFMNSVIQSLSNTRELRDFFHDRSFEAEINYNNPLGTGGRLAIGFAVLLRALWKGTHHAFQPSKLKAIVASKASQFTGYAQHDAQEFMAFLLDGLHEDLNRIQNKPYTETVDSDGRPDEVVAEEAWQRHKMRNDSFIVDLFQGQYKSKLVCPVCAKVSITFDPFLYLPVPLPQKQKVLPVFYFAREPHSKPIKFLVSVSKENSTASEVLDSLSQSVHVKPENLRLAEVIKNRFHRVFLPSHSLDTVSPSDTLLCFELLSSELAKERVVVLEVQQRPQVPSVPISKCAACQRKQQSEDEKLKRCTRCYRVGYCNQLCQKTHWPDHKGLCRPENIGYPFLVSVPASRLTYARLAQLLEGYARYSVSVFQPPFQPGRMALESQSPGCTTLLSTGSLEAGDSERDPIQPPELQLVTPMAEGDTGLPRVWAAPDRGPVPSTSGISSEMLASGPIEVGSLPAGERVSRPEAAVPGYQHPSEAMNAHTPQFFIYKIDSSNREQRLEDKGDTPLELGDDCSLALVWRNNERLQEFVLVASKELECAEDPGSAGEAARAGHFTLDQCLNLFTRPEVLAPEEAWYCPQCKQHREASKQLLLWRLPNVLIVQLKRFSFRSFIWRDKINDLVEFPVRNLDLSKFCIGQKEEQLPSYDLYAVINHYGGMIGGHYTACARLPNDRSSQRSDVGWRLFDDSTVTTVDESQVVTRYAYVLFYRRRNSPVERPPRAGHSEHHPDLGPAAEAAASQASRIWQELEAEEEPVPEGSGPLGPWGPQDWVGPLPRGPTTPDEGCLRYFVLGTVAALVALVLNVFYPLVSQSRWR
In short: (§1)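 Labelling with Biotin-Ahx-Ub-VS (0.5 µM final, 1 h) followed a 3 h triplicate treatment of HEK293T lysate (495 µg per sample, Tris/CHAPS/IGEPAL buffer with protease inhibitors) with fragment at 200 µM or vehicle. Labelled DUBs were NeutrAvidin-enriched, digested with LysC and trypsin, and run by diaPASEF LC-MS/MS. The values, average log2 fragment/vehicle ratios by unpaired t-test, come from global-median-normalised Spectronaut label-free quantities. Proteins with ≥2 unique peptides were used.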

USP24 = USP24 (UniProt Q9UPU5)
USP24, sequence (Q9UPU5 whole entry): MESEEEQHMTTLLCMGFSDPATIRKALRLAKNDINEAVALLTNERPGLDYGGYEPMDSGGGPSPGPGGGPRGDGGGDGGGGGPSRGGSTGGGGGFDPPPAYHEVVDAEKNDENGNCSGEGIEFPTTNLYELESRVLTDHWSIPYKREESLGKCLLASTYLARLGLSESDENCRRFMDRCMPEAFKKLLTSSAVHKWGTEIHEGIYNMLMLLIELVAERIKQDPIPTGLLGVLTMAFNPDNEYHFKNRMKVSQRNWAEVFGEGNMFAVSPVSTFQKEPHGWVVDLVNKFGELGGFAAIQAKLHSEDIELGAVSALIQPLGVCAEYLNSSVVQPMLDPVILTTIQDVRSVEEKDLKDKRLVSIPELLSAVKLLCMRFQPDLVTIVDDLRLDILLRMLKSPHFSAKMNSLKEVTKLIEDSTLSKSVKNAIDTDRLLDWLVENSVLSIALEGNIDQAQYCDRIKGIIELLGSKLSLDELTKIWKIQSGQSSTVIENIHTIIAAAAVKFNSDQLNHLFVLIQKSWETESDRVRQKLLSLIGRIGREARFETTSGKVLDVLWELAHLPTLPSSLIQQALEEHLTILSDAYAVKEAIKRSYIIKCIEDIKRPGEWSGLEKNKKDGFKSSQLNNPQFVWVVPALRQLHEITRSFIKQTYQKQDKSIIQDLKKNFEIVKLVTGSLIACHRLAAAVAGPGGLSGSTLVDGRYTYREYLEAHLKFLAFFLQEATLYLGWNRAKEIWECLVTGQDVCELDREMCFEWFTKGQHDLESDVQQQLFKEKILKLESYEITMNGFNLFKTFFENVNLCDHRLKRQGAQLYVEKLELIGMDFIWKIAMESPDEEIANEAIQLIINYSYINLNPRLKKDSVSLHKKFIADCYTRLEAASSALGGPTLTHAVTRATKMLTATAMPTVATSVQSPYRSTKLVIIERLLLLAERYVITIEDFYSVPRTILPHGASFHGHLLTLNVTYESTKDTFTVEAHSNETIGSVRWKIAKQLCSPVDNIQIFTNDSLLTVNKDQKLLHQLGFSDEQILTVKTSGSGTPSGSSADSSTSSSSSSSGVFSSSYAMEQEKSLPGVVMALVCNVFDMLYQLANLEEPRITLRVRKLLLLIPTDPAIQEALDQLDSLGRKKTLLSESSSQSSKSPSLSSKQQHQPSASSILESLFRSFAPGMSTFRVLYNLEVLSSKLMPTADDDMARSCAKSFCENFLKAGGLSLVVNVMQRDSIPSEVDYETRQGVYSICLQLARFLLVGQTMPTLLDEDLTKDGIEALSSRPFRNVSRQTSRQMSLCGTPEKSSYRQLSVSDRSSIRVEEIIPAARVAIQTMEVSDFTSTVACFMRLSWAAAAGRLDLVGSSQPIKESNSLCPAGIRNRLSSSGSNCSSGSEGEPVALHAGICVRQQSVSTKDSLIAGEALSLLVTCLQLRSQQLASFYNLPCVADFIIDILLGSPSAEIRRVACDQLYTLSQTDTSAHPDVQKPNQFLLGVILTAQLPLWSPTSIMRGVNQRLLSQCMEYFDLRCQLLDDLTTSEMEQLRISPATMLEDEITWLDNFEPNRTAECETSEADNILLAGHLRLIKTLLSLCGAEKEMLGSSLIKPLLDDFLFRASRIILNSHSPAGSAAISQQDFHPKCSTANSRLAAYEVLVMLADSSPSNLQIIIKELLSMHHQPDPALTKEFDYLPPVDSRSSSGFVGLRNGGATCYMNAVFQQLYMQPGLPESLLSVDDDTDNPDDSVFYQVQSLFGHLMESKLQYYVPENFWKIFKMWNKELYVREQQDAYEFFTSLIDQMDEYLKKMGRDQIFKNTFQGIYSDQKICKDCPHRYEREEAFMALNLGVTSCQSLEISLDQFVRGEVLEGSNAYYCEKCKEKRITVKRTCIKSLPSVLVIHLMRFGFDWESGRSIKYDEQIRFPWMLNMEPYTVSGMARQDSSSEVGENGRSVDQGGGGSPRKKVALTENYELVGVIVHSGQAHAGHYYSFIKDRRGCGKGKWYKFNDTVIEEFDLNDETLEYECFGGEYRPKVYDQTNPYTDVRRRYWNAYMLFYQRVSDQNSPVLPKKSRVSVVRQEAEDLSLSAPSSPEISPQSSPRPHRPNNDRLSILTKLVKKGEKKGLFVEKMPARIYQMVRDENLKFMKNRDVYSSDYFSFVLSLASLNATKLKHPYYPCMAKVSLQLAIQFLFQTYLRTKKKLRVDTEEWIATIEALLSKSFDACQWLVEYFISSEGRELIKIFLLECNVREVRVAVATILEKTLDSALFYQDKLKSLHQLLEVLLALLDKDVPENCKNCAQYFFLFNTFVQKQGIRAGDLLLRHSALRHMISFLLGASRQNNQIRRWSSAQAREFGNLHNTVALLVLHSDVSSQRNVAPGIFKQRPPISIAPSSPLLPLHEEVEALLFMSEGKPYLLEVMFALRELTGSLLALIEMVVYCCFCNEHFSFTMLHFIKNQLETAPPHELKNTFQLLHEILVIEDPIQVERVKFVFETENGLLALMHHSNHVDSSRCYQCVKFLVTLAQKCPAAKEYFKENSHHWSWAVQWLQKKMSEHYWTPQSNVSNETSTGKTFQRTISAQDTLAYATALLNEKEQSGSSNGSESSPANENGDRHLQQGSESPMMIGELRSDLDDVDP
In short: as §1

USP25 = molecular target: T2, USP25 (UniProt Q9UHP3)
T2 sequence (whole entry): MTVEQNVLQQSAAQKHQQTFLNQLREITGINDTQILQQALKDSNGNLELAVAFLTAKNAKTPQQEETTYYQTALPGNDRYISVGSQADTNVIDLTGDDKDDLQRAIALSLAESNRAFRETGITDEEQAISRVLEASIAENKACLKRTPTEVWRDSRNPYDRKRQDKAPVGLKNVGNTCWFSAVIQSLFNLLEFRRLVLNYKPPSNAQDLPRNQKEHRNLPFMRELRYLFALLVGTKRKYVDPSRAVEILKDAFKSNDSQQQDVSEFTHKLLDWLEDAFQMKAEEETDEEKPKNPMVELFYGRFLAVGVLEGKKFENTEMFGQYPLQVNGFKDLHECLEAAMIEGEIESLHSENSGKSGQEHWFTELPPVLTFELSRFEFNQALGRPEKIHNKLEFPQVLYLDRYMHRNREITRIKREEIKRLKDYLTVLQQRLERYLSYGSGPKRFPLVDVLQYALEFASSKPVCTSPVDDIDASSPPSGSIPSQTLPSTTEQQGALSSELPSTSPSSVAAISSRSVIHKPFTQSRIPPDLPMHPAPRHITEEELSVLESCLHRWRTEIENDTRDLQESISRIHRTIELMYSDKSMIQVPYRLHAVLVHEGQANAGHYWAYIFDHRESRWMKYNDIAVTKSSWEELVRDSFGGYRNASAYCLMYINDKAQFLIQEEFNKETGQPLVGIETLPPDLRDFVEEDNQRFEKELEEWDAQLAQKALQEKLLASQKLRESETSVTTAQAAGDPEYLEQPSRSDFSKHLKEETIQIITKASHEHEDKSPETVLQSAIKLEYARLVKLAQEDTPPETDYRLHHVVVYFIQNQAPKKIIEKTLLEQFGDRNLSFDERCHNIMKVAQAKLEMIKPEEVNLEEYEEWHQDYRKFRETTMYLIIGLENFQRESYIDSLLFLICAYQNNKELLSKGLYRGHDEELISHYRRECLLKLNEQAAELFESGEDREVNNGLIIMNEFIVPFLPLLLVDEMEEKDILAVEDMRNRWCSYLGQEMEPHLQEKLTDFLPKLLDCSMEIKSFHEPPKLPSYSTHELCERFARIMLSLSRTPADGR
In short: as §1

USP28 = molecular target: T3, USP28 (UniProt Q96RU2)
T3 sequence (whole entry): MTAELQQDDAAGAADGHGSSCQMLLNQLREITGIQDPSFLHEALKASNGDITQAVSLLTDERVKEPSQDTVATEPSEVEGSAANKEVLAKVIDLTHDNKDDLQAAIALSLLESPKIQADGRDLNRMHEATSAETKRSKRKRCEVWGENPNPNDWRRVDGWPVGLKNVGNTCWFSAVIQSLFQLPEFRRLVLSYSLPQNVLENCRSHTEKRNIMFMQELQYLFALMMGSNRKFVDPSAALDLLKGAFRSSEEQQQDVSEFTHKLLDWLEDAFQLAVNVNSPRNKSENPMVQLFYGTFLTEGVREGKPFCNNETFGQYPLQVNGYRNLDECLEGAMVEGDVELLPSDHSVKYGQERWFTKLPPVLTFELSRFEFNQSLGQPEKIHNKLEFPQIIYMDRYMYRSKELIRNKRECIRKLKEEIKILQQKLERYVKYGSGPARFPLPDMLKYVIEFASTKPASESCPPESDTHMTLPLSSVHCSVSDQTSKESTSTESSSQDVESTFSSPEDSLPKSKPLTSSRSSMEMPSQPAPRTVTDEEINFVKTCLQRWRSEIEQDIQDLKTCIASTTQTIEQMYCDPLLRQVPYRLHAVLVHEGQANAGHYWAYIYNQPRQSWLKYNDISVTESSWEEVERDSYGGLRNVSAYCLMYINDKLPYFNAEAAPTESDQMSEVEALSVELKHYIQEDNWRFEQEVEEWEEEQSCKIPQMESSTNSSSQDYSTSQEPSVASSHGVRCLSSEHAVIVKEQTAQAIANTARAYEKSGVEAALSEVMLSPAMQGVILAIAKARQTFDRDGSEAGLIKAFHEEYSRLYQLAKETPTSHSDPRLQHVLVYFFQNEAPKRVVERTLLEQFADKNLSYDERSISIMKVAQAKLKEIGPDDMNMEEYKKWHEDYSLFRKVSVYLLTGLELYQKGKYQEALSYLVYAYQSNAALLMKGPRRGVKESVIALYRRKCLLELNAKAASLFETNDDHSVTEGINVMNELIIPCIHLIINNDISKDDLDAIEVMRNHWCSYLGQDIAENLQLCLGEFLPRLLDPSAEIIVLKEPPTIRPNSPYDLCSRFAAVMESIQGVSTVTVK
In short: as §1

Question: What does the source list for CC(NC(=O)CCl)c1csc(-c2ccccc2)n1.Cl (centres undefined)?
Answer: log2 ratio of Biotin-Ahx-Ub-VS probe labelling (USP19): -0.563; log2 ratio of Biotin-Ahx-Ub-VS probe labelling (USP24): -0.822; log2 ratio of Biotin-Ahx-Ub-VS probe labelling (USP25): -0.638; log2 ratio of Biotin-Ahx-Ub-VS probe labelling (USP28): -1.79 (active)
